MITF inh = MITF inhibitors, primary screen, biochemical, AlphaScreen, human | Microphthalmia-associated transcription factor (Homo sapiens), O75030 | AlphaScreen MITF homodimerization, bead proximity signal | inhibition, % at 2.6 µM | 650,000 compounds, 0.91% hits | AID 1259374, 2018; in the data active = inhibition above about 50%
GPR151 activ = activators of human GPR151, primary screen, cell-based, PathHunter beta-arrestin, luminescence; G-protein coupled receptor 151 (Homo sapiens), Q8TDV0; PathHunter beta-arrestin GPR151 cells; activation, % at 11.2 µM; 650,000 compounds, 1% hits; in the data active = activation above about 4.9%
Target sequence (Q8TDV0 whole entry, looked up): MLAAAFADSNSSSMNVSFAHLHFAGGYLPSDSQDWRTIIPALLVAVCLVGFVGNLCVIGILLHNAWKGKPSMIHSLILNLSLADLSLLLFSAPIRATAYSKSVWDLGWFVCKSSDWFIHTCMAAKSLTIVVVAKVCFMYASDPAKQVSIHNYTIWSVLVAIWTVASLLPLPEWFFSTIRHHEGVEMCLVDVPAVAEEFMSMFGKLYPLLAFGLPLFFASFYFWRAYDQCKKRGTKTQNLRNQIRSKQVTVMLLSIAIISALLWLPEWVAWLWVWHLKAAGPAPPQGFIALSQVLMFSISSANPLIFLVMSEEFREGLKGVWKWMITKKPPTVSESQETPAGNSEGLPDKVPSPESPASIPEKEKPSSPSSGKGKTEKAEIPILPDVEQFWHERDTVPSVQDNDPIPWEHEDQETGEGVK
FBW7 act = FBW7 E3 ligase activators, primary screen, biochemical, AlphaScreen, human; 650,000 compounds, 0.13% hits; AlphaScreen FBW7–phospho-cyclin E peptide binding, activator screen; F-box/WD repeat-containing protein 7 (Homo sapiens), Q969H0; normalized activity (activation), % at 26.1 µM; AID 1259310, 2017; in the data active = normalized activity above about 1.9%;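 also: purified mutant Fbw7 with reduced substrate affinity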
TEAD-YAP block = TEAD-YAP interaction inhibition, primary screen, TEAD-YAP interaction inhibitor project, luminescence, HEK-TIYL cells; inhibition, % at 9.12 µM; AID 1259422, 2018; TEAD-Gal4/YAP UAS-luciferase luminescence; 640,000 compounds, 1.4% hits; in the data active = inhibition above about 32%
Hits are given with their value; – = inactive. Shown are actives, neighbours in structure and some others; about 3.4% of the full set was active somewhere.

SMILES | MITF inh | GPR151 activ | FBW7 act | TEAD-YAP block
Cc1cc(C)nc(SCC(=O)Nc2ccccc2Oc2ccccc2)n1 | – | – | – | –
CCOC(=O)CNC(=O)CSc1nc2sc3c(c2c(=O)[nH]1)CCCC3 | – | – | – | –
CCOc1ccc(CN2CCOc3ccc(CN4CCN(C(C)=O)CC4)cc3C2)cc1 | – | – | – | 37
COc1ccc(-n2cc(-c3ccccc3)c3c(Nc4ccc(C)c(C)c4)ncnc32)cc1 | – | – | – | –
CCOc1cc(/C=C2/C(=O)ON=C2c2ccccc2)ccc1OC | 66.8 | – | – | –
Cc1cc2nc(-c3cccnc3SCC(=O)NCc3ccco3)[nH]c2cc1C | – | – | – | 37
CC1CCCCN1CCCNc1nc2ccccc2c2nc(-c3cccnc3)nn12 (stereo not drawn) | – | – | – | 50
COc1ccc(OC)c(N/C=C(/C#N)c2nc(-c3ccccc3)cs2)c1 | – | – | – | –
Fc1cc(-c2ccnc(Nc3cccc(CN4CCOCC4)c3)n2)cc(N2CCOCC2)c1 | – | – | – | 53.0
Cc1cc2nc(-c3cccc(N)c3)oc2cc1C | – | – | – | 34.9
CCn1nc(C)cc1C(=O)Nc1nc(-c2ccc(C(C)C)cc2)cs1 | – | – | – | 37.9
O=C(NCCOc1ccccc1)c1csc(Nc2ccc(N3CCOCC3)cc2)n1 | – | – | – | 39.4
CCN(C(C)=O)C1=C(N2CCCC2)C(=O)c2ccccc2C1=O | – | – | – | 84.3
CC(=O)c1cccc(NC(=O)CN(C)S(=O)(=O)c2cccc3cccnc23)c1 | – | – | – | –
CC(C)CCCN1CCC(N(C)Cc2ccco2)CCC1=O (stereo not drawn) | – | – | – | –
Oc1c(C=Nc2ccc(Cl)cc2)sc2ccccc12 | – | – | – | –
Cc1nnc(SCC(=O)Nc2ccc(Cl)c(Cl)c2)[nH]c1=O | – | – | – | –
Oc1c(C(Nc2ccccn2)c2ccc3c(c2)OCO3)ccc2cccnc12 (stereo not drawn) | – | – | – | 86.6
O=C(NC(=S)Nc1nc(-c2ccc(Cl)cc2)cs1)c1cc2ccccc2o1 | – | – | – | –
COc1cc(/C=C2/C(=O)N(c3cccc(C(=O)O)c3)N=C2C)cc2sc(=O)oc12 | 61 | – | – | –
O=C(c1ccc(-n2cccc2)cc1)N1CCC(c2nnc(-c3ccco3)o2)CC1 | – | – | 2.2 | –
O=c1c2c(-c3ccccc3)csc2nc2c3ccccc3c(NCCCN3CCOCC3)nn12 | – | – | – | –
C=CCOc1ccccc1/C=N/n1nnnc1N | – | – | – | –
Cc1cc(-c2ccc(NC(=O)[C@H]3COc4ccccc4O3)cc2)ccn1 | – | – | – | 75
CCS(=O)(=O)N1CCN=C1SCc1ccc(Cl)c(Cl)c1 | – | – | – | –
SMILES | MITF inh | GPR151 activ | FBW7 act | TEAD-YAP block
O=S(=O)(NCC1CCCO1)c1ccc(-c2ccc(S(=O)(=O)NCC3CCCO3)cc2)cc1 (stereo not drawn) | – | – | – | 52
CC(=O)C1=C(C)N(Cc2ccccc2)C(=O)NC1c1ccccc1Cl (stereo not drawn) | – | – | – | –
CC1CCN(Cc2cc(Cl)c(O)c3ncccc23)CC1 | 98 | – | – | 85
CN(C)c1ccc(NC2=C([N+](=O)[O-])C(=O)c3ccccc32)cc1 | 85.8 | – | – | –
Cc1ccc(F)c(NS(=O)(=O)c2ccc(F)cc2)c1 | – | – | – | –
C/C(=N\NC(=O)c1cc(-c2cccs2)[nH]n1)c1ccccc1O | – | – | – | –
Cc1[nH]c2ccc(OC(F)(F)F)cc2c1CCNC(=O)c1ccc(F)c(F)c1 | – | – | – | –
COc1ccc(S(=O)(=O)Nc2cc3c4c(oc3c3ccccc23)CCCC4=O)cc1 | – | – | – | 56
Cc1cc2c(N3CCN(c4ccccn4)CC3)ncnc2s1 | – | – | – | 41
CC(C)N(CC(N)=O)C(=O)c1cc2ccccc2o1 | – | – | – | –
O=c1[nH]c(SCc2ccc([N+](=O)[O-])cc2)nc2nc[nH]c12 | – | – | – | –
COc1ccccc1N(/C=C1\Sc2ccccc2C1=O)C(C)=O | – | – | – | 79
C/C(=N/Nc1ccc(C(=O)O)cc1)c1ccc(F)cc1F | – | – | – | –

Bioassay records: PubChem, The Scripps Research Institute Molecular Screening Center
